Seven compounds from PubChem BioAssay (NCI) can be followed below.

Test in all cases: NCI-60 one-dose screen, 48 h (100 = growth as untreated, 0 = no growth, -100 = all killed)
What all share (conditions): 10 µM unless noted

Assay [1] deals with HCT-15 colon.
The test system of assay [2] is HT29 colon.
For assay [3], the system named is SNB-75 CNS.
Assay [4] has as its system SNB-19 CNS.
Assay [5] concerns U251 CNS.
Assay [6] relates to PC-3 prostate.
Assay [7] concerns SK-MEL-5 melanoma.
The subject of assay [8] is UACC-62 melanoma.
For assay [9], the system named is LOX IMVI melanoma.
The test system of assay [10] is SK-MEL-28 melanoma.
The test system of assay [11] is SK-MEL-2 melanoma.
In assay [12] the test system is EKVX NSCLC.
For assay [13], the system named is SN12C renal.
The subject of assay [14] is UO-31 renal.
Assay [15] relates to TK-10 renal.
Assay [16] deals with ACHN renal.
The test system of assay [17] is CAKI-1 renal.
Assay [18] has as its system A498 renal.
Assay [19] deals with CCRF-CEM leukemia.
Assay [20] has as its system MOLT-4 leukemia.

Each structure is given as a SMILES string. The panel holds about 83,000 compounds, 20% with a hit somewhere; the sample as a whole holds those more often.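 Note: values are percent growth. 100 is the growth of untreated cells, values between 100 and 0 indicate rising inhibition; between -100 and 0 indicates cell death.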 Values without a mark were called inactive. The source made the active and inactive calls. How the source made its calls: active means growth percent below 10; inactive means the rest.

`O=C1Nc2ccccc2[C@]12CC(c1ccccc1)=NN2`: the growth in assay [1] is 31.6%; in assay [2] it was 15.8%; in [3] it was 62.2%; in assay [4], 52.7%; in assay [5] it was 38.9%; in assay [6], 38.5%. Further, the growth is 30.2% in assay [7]; 19.5% in assay [8]; 40.2% in assay [9]; 59.2% in assay [10]; 44.9% in [11]; 50.7% in assay [12]. Also, the growth in [13] is 59.5%; in assay [14] it was 49.5%; in [15] it was 79.7%; in [16], 54.3%; in assay [17], 38.7%; in assay [18], 60%. Also, the growth is 37.2% in [19] and 43.2% in assay [20].

For the compound `COc1cc(C(=O)n2nc(N3CCN(C)CC3)c3cc(N)ccc32)cc(OC)c1OC`, the growth in assay [1] is 37%; in assay [2] it was 86.8%; in assay [3] it was 39.9%; in assay [4] it was 35.2%; in [5], 31.2%; in assay [6], 50.1%. The growth in assay [7] was 27.3%; in assay [8] it was 26.2%; in assay [9] it was 35.5%; in assay [10], 65.8%; in assay [11], 70.9%; in assay [12], 34.1%. For the same compound, the growth in assay [13] was 39.6%; in assay [14] it was 26.4%; in assay [15], 59.1%; in [16] it was 36.8%; in assay [17], 57.3%; in [18] it was -3.79% (active). Also, the values for the growth in assay [19] and in assay [20] were 20.2% and 17.3%, respectively.

On to `Cc1cccnc1NC(=S)Nc1ncccc1C`, for which the growth was 104% in [1]; 103% in [2]; 96.2% in [3]; 104% in assay [4]; 99.7% in [5]; 99.9% in assay [6]. Further, the growth in assay [7] was 101%; in assay [8] it was 100%; in [9] it was 107%; in [10] it was 111%; in assay [11], 103%; in assay [12] it was 95.6%. The growth was 98.4% in assay [13]; 108% in assay [14]; 90.1% in assay [15]; 109% in assay [16]; 70.7% in assay [17]; 115% in [18]. In addition, the growth was 91.4% in assay [19] and 60.3% in [20].

For `N#Cc1nn(-c2cc(=O)[nH]c3ccc(Cl)cc23)c(N)c1C#N`, the growth in assay [1] was 108%; in assay [2] it was 101%; in assay [3], 113%; in [4] it was 98.8%; in [5], 103%; in assay [6] it was -87.3% (active). Moreover, the growth in [7] is 102%; in assay [8], 81.9%; in [9] it was 96.6%; in assay [10] it was 104%; in assay [11], 116%; in assay [12] it was 94%. Besides, the growth in assay [13] is 104%; in assay [14], 75.8%; in assay [15], 105%; in assay [16] it was 92.7%; in [17], 101%; in assay [18] it was 116%. The growth in [19] is -15.8% (active); in assay [20], -3.91% (active).

In the case of `O=C(/C=C/c1cccs1)c1ccc(Cl)nc1`, the growth is 100% in assay [1]; 101% in assay [2]; 95.2% in assay [3]; 102% in assay [4]; 99.9% in assay [5]; 104% in [6]. Besides, the growth in assay [7] is 104%; in assay [8], 97.2%; in [9] it was 102%; in [10], 105%; in assay [11], 98%; in [12], 102%. Further, the growth is 103% in [13]; 93.5% in assay [14]; 84.2% in [15]; 106% in assay [16]; 94% in assay [17]; 85.6% in assay [18]. Further, the growth in assay [19] was 91.4%; in assay [20], 99.6%.

As for `CCN(CC)c1ccc(/C=C/C(=O)c2ccc(Nc3nc(Nc4ccccc4)nc(Nc4ccccc4)n3)cc2)cc1`, the growth was 32.4% in assay [1]; 49.8% in [2]; 26.8% in assay [3]; 67.5% in [4]; 43.4% in assay [5]; 34.1% in assay [6]. Also, the growth was 40.7% in [7]; 54.8% in [8]; 40.3% in assay [9]; 65.6% in [10]; 27.9% in assay [11]; 31.5% in [12]. Moreover, the growth in assay [13] is 74%; in [14], 23.9%; in [15] it was 59.3%; in assay [16], 49.1%; in [17], 44%; in [18], 30.3%. In addition, the growth in assay [19] is 5.63% (active); in [20], 22.6%.

As to `CC1(c2ccccc2O)NN=C(/N=C/c2cccc([N+](=O)[O-])c2)N1C(Cc1c[nH]c2ccccc12)C(=O)O` (stereo not given), the growth in assay [1] was 98.7%; in [2] it was 102%; in assay [3], 92.3%; in assay [4] it was 96.9%; in [5], 96.1%; in assay [6], 76.9%. Besides, the growth in [7] was 93%; in assay [8], 77.6%; in [9], 90.5%; in [10], 106%; in [11], 87.8%; in [12], 77.6%. Further, the growth in assay [13] was 94.2%; in assay [14], 70.8%; in assay [15] it was 141%; in assay [16] it was 91.1%; in assay [17], 93.7%; in [18], 90.9%. The growth in assay [19] was 81.9%; in assay [20] it was 92.5%.
